This is part of a sample that, as a whole, favours compounds with a hit. Of some 83,000 tested, about 20% had one in any assay.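 Single-concentration screen, 48 h exposure, 96-well plates. Endpoint: percent growth. Below 10 = active.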 A number with no mark means an inactive call. Calls of active or inactive are those of the source.

In the experiment the test system is MDA-MB-468 breast. Briefly: NCI-60 one-dose screen, 48 h (100 = growth as untreated, 0 = no growth, -100 = all killed). Conditions: 10 µM unless noted.
`OCCN1CCCN(CCCN2c3ccccc3Sc3ccc(C(F)(F)F)cc32)CC1`: the growth was 39.6%.
Consider `CCn1cc(C(=O)O)c(=O)c2cc(F)c(N3CCN(CC(=O)Nc4ccccc4)C(C)C3)c(F)c21` (stereo not drawn), for which the growth was 92.6%.
Then `CCc1ccc(-c2ccc(=O)n(-c3ccc(S(N)(=O)=O)cc3)n2)cc1`, with 7.89% (active).

These data come from PubChem BioAssay (NCI).
